Data: PubChem BioAssay AID720690 (Broad Institute, 2013)
Measured potencies and affinities stand elsewhere. Activity calls are given as the source filed them.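 The calls were made as follows: active = every repeat run showing a signal drop whose fitted half-maximal concentration is at most twice the top tested concentration; inconclusive = repeat runs disagree, or flat partial drop, or poor fit; inactive = the rest.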

Assay: HEK293T cytotoxicity, dose response, cytotoxicity control for miR-122 modulator project, cell-based, activator set, cherry-pick (AID 720690)

| SMILES | outcome |
| --- | --- |
| C/C=C/c1ccc2c(c1)O[C@H](CN(C)C(=O)c1cnccn1)[C@H](C)CN([C@@H](C)CO)S2(=O)=O | inactive |
| CCCCCn1c(=O)[nH]c2cc(C(=O)NCCN3C(C)CCCC3C)ccc2c1=O (configuration not stated) | inactive |
| CCCCc1cc(=O)oc2cc(C)cc(OC(C)C(=O)O)c12 (configuration not stated) | inactive |
| Cc1ccc(S(=O)(=O)NCCCNS(C)(=O)=O)cc1 | inactive |
| CCC(=O)N1[C@H](CN(C(C)C)S(C)(=O)=O)[C@H](c2ccccc2)[C@@H]1CO | inactive |
| COCCNC(=O)C[C@H]1CC[C@@H]2[C@H](COc3ccc(NC(=O)C4CCOCC4)cc3C(=O)N2C)O1 | inactive |
| CN1C(=O)c2cc(NC(=O)c3cccc(C(F)(F)F)c3)ccc2OC[C@H]2O[C@H](CC(=O)NCCN3CCCC3)CC[C@H]21 | inactive |
| C[C@@H]1CN([C@H](C)CO)S(=O)(=O)c2ccc(C3=CCCCC3)cc2O[C@@H]1CN(C)C(=O)Cc1ccncc1 | inactive |
| CCNC(=O)C[C@@H]1CC[C@H]2[C@@H](COc3ccc(NC(=O)c4ccc(C(F)(F)F)cc4)cc3C(=O)N2C)O1 | inactive |
| CO[C@@H]1CN(C)C(=O)c2cc(NC(=O)Nc3ccc(Cl)c(Cl)c3)ccc2OC[C@H](C)NC[C@H]1C | inactive |
| CN1C(=O)c2cc(NC(=O)c3ccc4c(c3)OCO4)ccc2OC[C@@H]2O[C@@H](CC(=O)O)CC[C@@H]21 | inactive |
| CC(C)OCCCNC(=O)c1ccncc1 | inactive |
| COCC(=O)Nc1ccc2c(c1)C(=O)N(C)[C@@H]1CC[C@@H](CC(=O)NC3Cc4ccccc4C3)O[C@@H]1CO2 | inactive |
| COC(=O)C[C@@H]1CC[C@H]2[C@@H](COc3ccc(NC(=O)Nc4ccccc4C)cc3C(=O)N2C)O1 | inactive |
| CC(C)C(=O)Nc1ccc2c(c1)C(=O)N(C)[C@H]1CC[C@H](CC(=O)NCCc3ccccc3)O[C@H]1CO2 | inactive |
| CN(C)C(=O)c1ccc(NC(=O)c2cc(-n3cnnc3)ccc2Cl)cc1 | inactive |
| CN1C(=O)c2cc(NC(=O)c3cccc(F)c3)ccc2OC[C@@H]2O[C@H](CC(=O)Nc3ccccc3)CC[C@H]21 | inactive |
| CC(=O)Nc1ccc2c(c1)C(=O)N(C)[C@@H]1CC[C@H](CC(=O)NCCCN3CCOCC3)O[C@@H]1CO2 | inactive |
| CC(C)CC#Cc1ccc2c(c1)O[C@H](CN(C)C(=O)c1cnccn1)[C@H](C)CN([C@@H](C)CO)S2(=O)=O | inactive |
| CNC(=O)C[C@@H]1CC[C@@H]2[C@H](COc3ccc(NC(=O)c4cccc(OC)c4)cc3C(=O)N2C)O1 | inactive |
| CN1C(=O)c2cc(NC(=O)Nc3ccc(Cl)cc3)ccc2OC[C@H]2O[C@H](CC(=O)NCCN3CCCCC3)CC[C@H]21 | inactive |

| SMILES | outcome |
| --- | --- |
| CCOC(=O)c1nc(C)n(-c2ccc(Cl)cc2Cl)n1 | inactive |
| CCCNC(=O)Nc1ccc2c(c1)OC[C@H](C)N(CCC)C[C@H](C)[C@H](OC)CN(C)C2=O | inactive |
| O=S(=O)(Nc1nccs1)c1ccc(NS(=O)(=O)c2cccs2)cc1 | inactive |
| O=C(COc1ccccc1F)N1CCc2ccccc2C1 | inactive |
| C/C=C/c1ccc2c(c1)O[C@H](CN(C)C(=O)Cc1cccnc1)[C@H](C)CN([C@H](C)CO)S2(=O)=O | inactive |
| COCC(=O)N(C[C@@H]1N[C@H](CO)[C@H]1c1ccc(-c2cccnc2)cc1)C(C)C | inactive |
| O=C(C1CC1)N1C[C@H]2[C@@H](c3ccccc31)[C@H](CO)N2C(=O)c1ccccc1F | inactive |
| CCCNC(=O)N1[C@@H]2CN(C(=O)c3ccccc3)c3ccccc3[C@@H]2[C@@H]1CO | inactive |
| CCC(=O)N1[C@H](CO)[C@@H](c2ccccc2)[C@H]1CN(C(C)C)S(C)(=O)=O | inactive |
| CNC(=O)C[C@@H]1CC[C@@H]2[C@@H](COc3ccc(NC(=O)c4cccc(OC)c4)cc3C(=O)N2C)O1 | inactive |
| CN1C(=O)c2cc(NC(=O)c3ccc(F)cc3)ccc2OC[C@@H]2O[C@@H](CC(=O)O)CC[C@@H]21 | inactive |
| COc1cccc(-c2ccc3c(c2)O[C@H](CN(C)C(=O)C2CCOCC2)[C@H](C)CN([C@H](C)CO)S3(=O)=O)c1 | inactive |
| COc1ccc(CC(NC(C)=O)C(=O)N2CCN(C(=O)N(C(C)C)C(C)C)CC2)cc1 (configuration not stated) | inactive |
| CCCNC(=O)N1[C@H](CO)[C@H](c2ccc(-c3ccccc3)cc2)[C@@H]1CNC(C)=O | inactive |
| CC(=O)N(C)C[C@@H]1[C@@H](c2ccccc2)[C@H](CO)N1C(=O)C1CCC1 | inactive |
| CNC(=O)C[C@H]1CC[C@@H]2[C@H](COc3ccc(NC(=O)Nc4ccc(F)c(F)c4)cc3C(=O)N2C)O1 | inactive |
| CC(=O)Oc1ccc2c(c1)C(=O)c1ccccc1CO2 | inactive |
| Cc1cc(C(=O)Nc2ccc3c(c2)C(=O)N(C)[C@H]2CC[C@H](CC(=O)N[C@@H](C)c4ccccc4)O[C@H]2CO3)no1 | inactive |
| C=CCc1c(OC)ccc2ccc(=O)oc12 | inactive |
| CNC(=O)C[C@H]1CC[C@H]2[C@@H](COc3ccc(NC(=O)c4cccc(OC)c4)cc3C(=O)N2C)O1 | inactive |
| C[C@H]1CN([C@@H](C)CO)S(=O)(=O)c2ccc(C3=CCCC3)cc2O[C@H]1CN(C)Cc1cccnc1 | inactive |
